PubChem BioAssay (NCI)
This is part of a sample that, as a whole, favours compounds with a hit. Of some 79,000 tested, about 15% had one in any assay. Active and inactive are the calls of the source. No stated cut-off is given here; in the data, active means growth inhibition above about 70%; inactive means the rest.

Tests used:
[1] = NCI Yeast Anticancer Drug Screen. Data for the rad52 strain (AID 147);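 further: 0% = growth of vehicle-treated control cultures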; details: S. cerevisiae rad52 mutant growth inhibition, stronger effect = higher value
Procedure, shortened: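 The repair-mutant yeast strain was incubated with compounds, then growth was read and inhibition derived relative to vehicle.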

[2] = NCI Yeast Anticancer Drug Screen. Data for the wt1 strain (AID 149);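 further: 0% = growth of vehicle-treated wt1 cultures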; details: S. cerevisiae wt1 strain (SPY 50644) growth inhibition, stronger effect = higher value
Procedure, shortened: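 Vehicle-normalised growth inhibition; strain wt1; compound exposure.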

[3] = NCI Yeast Anticancer Drug Screen. Data for the rad50EPP+ strain (AID 151);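 further: 0% = growth of vehicle-treated control cultures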; details: S. cerevisiae rad50 mutant strain, stronger effect = higher value
Procedure, shortened: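 Vehicle-normalised growth inhibition; rad50EPP+ yeast strain, altered in DNA damage repair, compound-treated.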

[4] = NCI Yeast Anticancer Drug Screen. Data for the mgt1 strain (AID 153); details: S. cerevisiae mgt1 mutant growth inhibition, stronger effect = higher value
Procedure, shortened: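 Vehicle-normalized growth inhibition is determined in mgt1 yeast, a strain selected for a defined alteration in DNA repair or cell cycle control.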

[5] = NCI Yeast Anticancer Drug Screen. Data for the rad50 strain (AID 155);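 further: 0% = growth of vehicle-only cultures of the same strain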; details: S. cerevisiae rad50 strain growth inhibition, stronger effect = higher value
Procedure, shortened: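 A DNA repair-deficient yeast mutant serves as the test organism; compound-induced growth inhibition is calculated against vehicle-treated cells.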

[6] = NCI Yeast Anticancer Drug Screen. Data for the mec2-1 strain (AID 157); details: S. cerevisiae mec2-1 strain, stronger effect = higher value
Procedure, shortened: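 Mutant yeast (mec2-1) grown with compound; growth inhibition relative to vehicle control reported.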

[7] = NCI Yeast Anticancer Drug Screen. Data for the rad14 strain (AID 159);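 further: 0% = growth of vehicle-treated control cultures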; details: S. cerevisiae rad14 strain growth inhibition, stronger effect = higher value
Procedure, shortened: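 Vehicle-treated cultures served as the baseline for growth inhibition of a DNA repair-mutant yeast strain exposed to each compound.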

[8] = NCI Yeast Anticancer Drug Screen. Data for the sgs1 mgt1 strain (AID 161);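 further: 0% = growth of cultures given vehicle only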; details: S. cerevisiae sgs1 mgt1 strain, stronger effect = higher value
Procedure, shortened: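 Percent growth inhibition was derived by comparing compound-exposed mutant yeast with vehicle-exposed cultures. The strain carries alterations in DNA damage repair.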

[9] = NCI Yeast Anticancer Drug Screen. Data for the CLN2oe strain (AID 163);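 further: 0% = growth of vehicle-only control cultures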; details: S. cerevisiae CLN2oe strain, stronger effect = higher value
Procedure, shortened: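 Compounds are applied to yeast harbouring a defined cell-cycle control change; reduced growth compared with vehicle-treated controls gives the value.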

[10] = NCI Yeast Anticancer Drug Screen. Data for the cln2 rad14 strain (AID 165);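 further: 0% = growth equal to vehicle treated cultures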; details: S. cerevisiae cln2 rad14 strain, stronger effect = higher value
Procedure, shortened: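 Readout is yeast growth inhibition versus vehicle-treated controls, using a strain with cln2 and rad14 alterations exposed to compound.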

[11] = NCI Yeast Anticancer Drug Screen. Data for the bub3 strain (AID 167); details: S. cerevisiae bub3 mutant strain, stronger effect = higher value
Procedure, shortened: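 Inhibition values come from growth of compound-treated mutant yeast normalised to vehicle-treated controls.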

[12] = NCI Yeast Anticancer Drug Screen. Data for the wt2 strain (AID 169);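 further: 0% = growth of vehicle-treated yeast cultures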; details: S. cerevisiae wt2 strain growth inhibition, stronger effect = higher value
Procedure, shortened: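 Against vehicle-treated controls, the growth of yeast exposed to each compound was compared, and the inhibition was recorded.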

[13] = NCI Yeast Anticancer Drug Screen. Data for the mlh1 strain (AID 171);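 further: 0% = growth of vehicle-treated control cultures of the same strain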; details: S. cerevisiae mlh1 strain growth inhibition, stronger effect = higher value
Procedure, shortened: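 Measured: yeast growth. Reference: vehicle-treated controls. Organism: strain with a defined alteration affecting DNA damage repair or cell cycle control, treated with compound.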

[14] = NCI Yeast Anticancer Drug Screen. Data for the sgs1 strain (AID 173);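 further: 0% = growth of vehicle-only control cultures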; details: S. cerevisiae sgs1 mutant, stronger effect = higher value
Procedure, shortened: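 Each compound was added to cultures of the altered yeast strain. Growth was recorded, and inhibition was derived by comparison with vehicle controls.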

[15] = NCI Yeast Anticancer Drug Screen. Data for the mlh1 rad18 strain (AID 175); details: S. cerevisiae mlh1 rad18 strain growth inhibition, stronger effect = higher value
Procedure, shortened: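 Genetically defined yeast (DNA repair-deficient) exposed to compounds; growth inhibition determined relative to vehicle.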

[16] = NCI Yeast Anticancer Drug Screen. Data for the rad18 strain (AID 177); details: S. cerevisiae rad18 mutant growth inhibition, stronger effect = higher value
Procedure, shortened: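 Vehicle-treated cultures served as the baseline for scoring compound-induced growth inhibition in DNA-repair-mutant yeast.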

[17] = at 5.0 µM (retest, dose inferred, filed as 0.5)
[18] = at 50.0 µM (retest, dose inferred, filed as 5.0)

Measured: growth inhibition

O=C(CSC(=S)N1CCCCC1)Nc1nc2c(s1)CCCC2
active: [1]; at 100.0 µM 79% | [2]; at 100.0 µM 79% | [4]; at 100.0 µM 85% | [5]; at 50.0 µM 74.3% | [5]; at 100.0 µM 83% | [6]; at 100.0 µM 79% | [7]; at 100.0 µM 73% | [8]; [18] 87% | [8]; at 50.0 µM 86% | [10]; [18] 70% | [10]; at 50.0 µM 72.2% | [11]; at 33.0 µM 80% | [11]; [18] 92% | [11]; at 50.0 µM 86.5% | [11]; at 100.0 µM 85% | [12]; at 100.0 µM 88% | [13]; at 100.0 µM 84% | [14]; at 100.0 µM 92% | [15]; at 50.0 µM 78.6% | [16]; at 100.0 µM 76%
inactive: [1]; at 1.2 µM 1% | [1]; at 3.7 µM 6% | [1]; at 11.0 µM 6% | [1]; at 33.0 µM 41% | [2]; at 1.2 µM -9% | [2]; at 3.7 µM -11% | [2]; at 11.0 µM -13% | [2]; at 33.0 µM 3% | [3]; at 1.2 µM 21% | [3]; at 3.7 µM 31% | [3]; at 11.0 µM 38% | [3]; at 33.0 µM 40% | [3]; at 100.0 µM 41% | [4]; at 1.2 µM -8% | [4]; at 3.7 µM -7% | [4]; at 11.0 µM -16% | [4]; at 33.0 µM 17% | [5]; at 1.2 µM -11% | [5]; at 3.7 µM -2% | [5]; [17] 31% | [5]; at 11.0 µM -16% | [5]; at 33.0 µM 26% | [5]; [18] 68% | [6]; at 1.2 µM 7% | [6]; at 3.7 µM -9% | [6]; [17] -4% | [6]; at 11.0 µM 1% | [6]; at 33.0 µM 1% | [6]; [18] 45% | [6]; at 50.0 µM 56.6% | [7]; at 1.2 µM -9% | [7]; at 3.7 µM -14% | [7]; at 11.0 µM -6% | [7]; at 33.0 µM 11% | [8]; [17] 17% | [9]; at 1.2 µM 3% | [9]; at 3.7 µM -6% | [9]; at 11.0 µM -14% | [9]; at 33.0 µM 0% | [9]; at 100.0 µM 61% | [10]; [17] 11% | [11]; at 1.2 µM 5% | [11]; at 3.7 µM -8% | [11]; [17] 45% | [11]; at 11.0 µM -4% | [12]; at 1.2 µM -7% | [12]; at 3.7 µM -3% | [12]; at 11.0 µM -2% | [12]; at 33.0 µM 22% | [13]; at 1.2 µM 24% | [13]; at 3.7 µM 19% | [13]; at 11.0 µM 14% | [13]; at 33.0 µM 43% | [14]; at 1.2 µM 22% | [14]; at 3.7 µM 20% | [14]; at 11.0 µM 15% | [14]; at 33.0 µM 52% | [15]; [17] 16% | [15]; [18] 53% | [16]; at 1.2 µM 27% | [16]; at 3.7 µM 19% | [16]; at 11.0 µM 25% | [16]; at 33.0 µM 23%

C=C(Cl)COC(=O)Nc1cccc(Cl)c1
inactive: [1]; at 1.2 µM 3% | [1]; at 3.7 µM 8% | [1]; at 11.0 µM 30% | [2]; at 1.2 µM -1% | [2]; at 3.7 µM -1% | [2]; at 11.0 µM 1% | [2]; at 33.0 µM 13% | [3]; at 1.2 µM 7% | [3]; at 3.7 µM 25% | [3]; at 11.0 µM 52% | [4]; at 1.2 µM -14% | [4]; at 3.7 µM -6% | [4]; at 11.0 µM -11% | [4]; at 33.0 µM 16% | [5]; at 1.2 µM 8% | [5]; at 3.7 µM 27% | [5]; [17] 0% | [5]; at 11.0 µM 58% | [6]; at 1.2 µM -19% | [6]; at 3.7 µM -10% | [6]; [17] -17% | [6]; at 11.0 µM -25% | [6]; at 33.0 µM 0% | [6]; [18] 19% | [6]; at 50.0 µM 3.15% | [7]; at 1.2 µM 1% | [7]; at 3.7 µM 2% | [7]; at 11.0 µM 4% | [7]; at 33.0 µM 39% | [8]; [17] -14% | [8]; [18] 47% | [8]; at 50.0 µM 45% | [9]; at 1.2 µM 0% | [9]; at 3.7 µM -5% | [9]; at 11.0 µM -10% | [9]; at 33.0 µM 3% | [10]; [17] 19% | [10]; [18] 16% | [10]; at 50.0 µM 25.1% | [11]; at 1.2 µM -17% | [11]; at 3.7 µM -17% | [11]; [17] -25% | [11]; at 11.0 µM -8% | [11]; at 33.0 µM 9% | [11]; [18] 18% | [11]; at 50.0 µM 34.4% | [12]; at 1.2 µM -3% | [12]; at 3.7 µM -1% | [12]; at 11.0 µM 1% | [12]; at 33.0 µM 39% | [13]; at 1.2 µM -6% | [13]; at 3.7 µM -1% | [13]; at 11.0 µM 1% | [13]; at 33.0 µM 36% | [14]; at 1.2 µM 0% | [14]; at 3.7 µM 3% | [14]; at 11.0 µM 13% | [14]; at 33.0 µM 63% | [15]; [17] -13% | [16]; at 1.2 µM -1% | [16]; at 3.7 µM -2% | [16]; at 11.0 µM 8% | [16]; at 33.0 µM 55%
active: [1]; at 33.0 µM 80% | [1]; at 100.0 µM 97% | [2]; at 100.0 µM 90% | [3]; at 33.0 µM 75% | [3]; at 100.0 µM 84% | [4]; at 100.0 µM 96% | [5]; at 33.0 µM 80% | [5]; [18] 79% | [5]; at 50.0 µM 82% | [5]; at 100.0 µM 97% | [6]; at 100.0 µM 91% | [7]; at 100.0 µM 97% | [9]; at 100.0 µM 94% | [11]; at 100.0 µM 92% | [12]; at 100.0 µM 98% | [13]; at 100.0 µM 97% | [14]; at 100.0 µM 97% | [15]; [18] 80% | [15]; at 50.0 µM 82.5% | [16]; at 100.0 µM 94%
